Test results published in PubChem BioAssay (NCI).
About 83,000 compounds went through this panel and 20% of them were active in at least one assay; those are over-represented in the sample as a whole.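 Negative percent growth values reflect cell death: -40 means 40% of the cells present at the start died, and -100 means all died.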 Calls of active or inactive are those of the source. Rule for the calls: active = growth percent below 10; inactive = the rest.

The compounds below were run on SF-539 CNS (assay: NCI-60 one-dose screen, 48 h (100 = growth as untreated, 0 = no growth, -100 = all killed)). Conditions: 10 µM unless noted.

Which growth does the source give for `CO[C@H]1CC(c2ccc[nH]2)=N[C@]12O[C@@H](C)C[C@@H]1CCCCCCCc3ccc([nH]3)[C@H]12` here?
Its growth is 20% (inactive).

Which growth does the source give for `COc1ccc2c(O)cc3c(c2c1)[C@H](CCl)CN3C(=O)c1cc2cc(NC(=O)CCN3CCOCC3)ccc2[se]1` here?
Its growth is -64.4% (active).

For `O=c1c(/C=C/c2c(O)ccc3ccccc23)nnc2sc(-c3cccc([N+](=O)[O-])c3)nn12`, which growth is on record?
Its growth is 53.2% (inactive).

For `CC1(C)CCC[C@]23C(=O)O[C@](O)(C(=O)C4=C[C@@](C)(/C=C/CCCc5ccc6ccc7cccc8ccc5c6c78)CC[C@@]42O)[C@@H]13`, which growth is on record?
Its growth is -96.6% (active).

How did the growth turn out when `CCOC(=O)CC1C(CNC(=O)NC)OC(n2cnc3c(NC(=O)Nc4ccccc4)ncnc32)C1O[Si](C)(C)C(C)(C)C` (configuration not stated) was run?
Its growth is 52.6% (inactive).

For `COc1ccc(-c2ccc(-c3ccc(C(=N)N)nc3)s2)cc1`, which growth is on record?
Its growth is -98.4% (active).

Which growth does the source give for `COc1ccc(Cn2cc3c(c2)-c2oncc2CC3)cc1` here?
The growth was 48% (inactive).

Which growth does the source give for `O=[N+]([O-])c1ccc(Oc2cccc3c(Oc4ccc([N+](=O)[O-])cc4[N+](=O)[O-])cccc23)c([N+](=O)[O-])c1` here?
Its growth is 96.3% (inactive).

For `CCCCCN(CCCCC)CC(O)c1c(Cl)ccc2ccccc12` (configuration not stated), which growth is on record?
The growth was 64.2% (inactive).

With `Cn1cc(-c2csc(-c3cn(C)c4ccc(F)cc34)n2)c2cnccc21` as the compound, how does the growth read?
Its growth is -92.5% (active).

With `CNC1=C([N+](=O)[O-])C(c2ccc(OC)cc2)C(C#N)=C(c2ccc[nH]2)O1` (configuration not stated) as the compound, how does the growth read?
Its growth is 99.2% (inactive).

For `Cc1cc(C(=O)Nc2cc(Nc3ncccc3-c3ncnc4nc[nH]c34)ccc2F)cc(C(C)(C)C#N)c1`, which growth is on record?
Its growth is 33.9% (inactive).
